Reference: PubChem BioAssay (NCI)
About 79,000 compounds went through this panel and 15% of them were active in at least one assay; those are over-represented in the sample as a whole. Active and inactive are the calls of the source. Cut-off read from the data, not from the text of the source: active = growth inhibition above about 70%; inactive = the rest.

Experiments:
[1] = NCI Yeast Anticancer Drug Screen. Data for the rad50 strain (AID 155);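 note: 0% = growth of vehicle-only cultures of the same strain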; settings: S. cerevisiae rad50 strain growth inhibition, stronger effect = higher value
Procedure, shortened: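 Readout: growth inhibition relative to vehicle-treated cultures. Compound exposure was carried out in a genetically defined yeast strain deficient in DNA damage repair.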

[2] = NCI Yeast Anticancer Drug Screen. Data for the mec2-1 strain (AID 157); settings: S. cerevisiae mec2-1 strain, stronger effect = higher value
Procedure, shortened: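 Each compound was tested on mec2-1 yeast, a strain altered in DNA damage repair or cell cycle control. Growth inhibition is reported relative to vehicle.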

[3] = NCI Yeast Anticancer Drug Screen. Data for the sgs1 mgt1 strain (AID 161);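 note: 0% = growth of cultures given vehicle only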; settings: S. cerevisiae sgs1 mgt1 strain, stronger effect = higher value
Procedure, shortened: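 Inhibition of yeast growth, normalised to vehicle-treated controls, is reported for a strain bearing genetic alterations in DNA damage repair.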

[4] = NCI Yeast Anticancer Drug Screen. Data for the cln2 rad14 strain (AID 165);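 note: 0% = growth equal to vehicle treated cultures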; settings: S. cerevisiae cln2 rad14 strain, stronger effect = higher value
Procedure, shortened: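 Test compounds were added to cln2 rad14 yeast cultures; inhibition of growth was then determined by comparison with vehicle treatment.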

[5] = NCI Yeast Anticancer Drug Screen. Data for the bub3 strain (AID 167); settings: S. cerevisiae bub3 mutant strain, stronger effect = higher value
Procedure, shortened: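 Readout: yeast growth inhibition, expressed relative to vehicle-only wells. The test organism is a mutant strain from a panel with lesions in DNA repair or checkpoint genes.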

[6] = NCI Yeast Anticancer Drug Screen. Data for the mlh1 rad18 strain (AID 175); settings: S. cerevisiae mlh1 rad18 strain growth inhibition, stronger effect = higher value
Procedure, shortened: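 Inhibition values reflect reduced growth of mutant yeast versus vehicle-treated controls following compound exposure; the mutations affect DNA damage repair.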

[7] = at 5.0 µM (retest, dose inferred, filed as 0.5)
[8] = at 50.0 µM (retest, dose inferred, filed as 5.0)

Measured: growth inhibition

Clc1ccc(Cc2nc3ccccc3s2)c(Cl)c1
inactive: [1]; [7] 39% | [2]; [7] 36% | [3]; [7] 43% | [4]; [7] 34% | [5]; [7] 43% | [6]; [7] 57%
active: [1]; [8] 98% | [1]; at 50.0 µM 90.8% | [2]; [8] 99% | [2]; at 50.0 µM 93.3% | [3]; [8] 99% | [3]; at 50.0 µM 94.1% | [4]; [8] 89% | [4]; at 50.0 µM 91.5% | [5]; [8] 98% | [5]; at 50.0 µM 92.5% | [6]; [8] 99% | [6]; at 50.0 µM 92.5%

O=C(NC1CCN(Cc2ccccc2)CC1)c1ccccc1I
active: [1]; [8] 73% | [1]; at 50.0 µM 74.3% | [3]; [7] 80% | [3]; [8] 81% | [3]; at 50.0 µM 82.6% | [4]; [7] 83% | [4]; [8] 82% | [4]; at 50.0 µM 81% | [5]; at 50.0 µM 74% | [6]; [7] 73% | [6]; [8] 76% | [6]; at 50.0 µM 80.8%
inactive: [1]; [7] 48% | [2]; [7] 38% | [2]; [8] 50% | [2]; at 50.0 µM 39.9% | [5]; [7] 59% | [5]; [8] 64%

Nc1ccc(C(=O)/C=C/c2ccccn2)cc1
active: [5]; [8] 79% | [6]; [8] 82%
inactive: [1]; [7] 3% | [1]; [8] 45% | [1]; at 50.0 µM 8.2% | [2]; [7] -6% | [2]; [8] 64% | [2]; at 50.0 µM 31.4% | [3]; [7] 1% | [3]; [8] 60% | [3]; at 50.0 µM 17.8% | [4]; [7] 9% | [4]; [8] 38% | [4]; at 50.0 µM 17.6% | [5]; [7] -1% | [5]; at 50.0 µM 66.8% | [6]; [7] 6% | [6]; at 50.0 µM 27.9%

CCOC(=O)c1ccc(NC(=O)O/N=C(/Cl)CCl)cc1
active: [1]; [8] 99% | [2]; [8] 95% | [2]; at 50.0 µM 83.8% | [4]; [8] 78% | [5]; at 50.0 µM 73.5% | [6]; [8] 79%
inactive: [1]; [7] -14% | [1]; at 50.0 µM 41.2% | [2]; [7] -5% | [3]; [7] -22% | [3]; [8] 50% | [3]; at 50.0 µM 55.3% | [4]; [7] -10% | [4]; at 50.0 µM 57.2% | [5]; [7] -16% | [5]; [8] 43% | [6]; [7] -5% | [6]; at 50.0 µM 69%

c1ccc(Nc2nnc3nc(-c4ccccc4)c(-c4ccccc4)nn23)cc1
inactive: [1]; [7] 12% | [1]; [8] 60% | [1]; at 50.0 µM 65.2% | [2]; [7] 12% | [2]; at 50.0 µM 55.1% | [3]; [7] 19% | [4]; [7] -1% | [4]; [8] 41% | [4]; at 50.0 µM 33% | [5]; [7] 6% | [5]; [8] 39% | [5]; at 50.0 µM 36.1% | [6]; [7] 5%
active: [2]; [8] 82% | [3]; [8] 91% | [3]; at 50.0 µM 91.5% | [6]; [8] 84% | [6]; at 50.0 µM 70.1%

c1ccc2c(c1)oc1cc3c(cc12)CCCN3
active: [1]; [8] 97% | [1]; at 50.0 µM 91.7% | [2]; [8] 98% | [3]; [8] 98% | [3]; at 50.0 µM 74.7% | [4]; [8] 97% | [5]; [8] 98% | [5]; at 50.0 µM 77.7% | [6]; [8] 98%
inactive: [1]; [7] 18% | [2]; [7] 19% | [2]; at 50.0 µM 10.3% | [3]; [7] 7% | [4]; [7] 3% | [4]; at 50.0 µM 4.4% | [5]; [7] 19% | [6]; [7] 18% | [6]; at 50.0 µM 43.5%

O=C(CS)Nc1ccccc1
inactive: [1]; [7] 13% | [1]; at 50.0 µM 65.4% | [2]; [7] 18% | [2]; at 50.0 µM 57.2% | [3]; [7] 14% | [3]; at 50.0 µM 61.1% | [4]; [7] 9% | [4]; at 50.0 µM 47.5% | [5]; [7] 3% | [5]; at 50.0 µM 56.2% | [6]; [7] 16%
active: [1]; [8] 89% | [2]; [8] 91% | [3]; [8] 93% | [4]; [8] 87% | [5]; [8] 84% | [6]; [8] 95% | [6]; at 50.0 µM 84.1%

CCOC(=O)N/N=C/c1ccc([N+](=O)[O-])o1
active: [1]; at 50.0 µM 89.9% | [2]; at 50.0 µM 81.8% | [3]; at 50.0 µM 92.2% | [5]; [8] 77% | [5]; at 50.0 µM 82.1% | [6]; [8] 78% | [6]; at 50.0 µM 94%
inactive: [1]; [7] 11% | [1]; [8] 61% | [2]; [7] 2% | [2]; [8] 35% | [3]; [7] 3% | [3]; [8] 62% | [4]; [7] 1% | [4]; [8] 19% | [4]; at 50.0 µM 52% | [5]; [7] 17% | [6]; [7] 17%

O=[N+]([O-])c1c(Cl)c(Cl)c(O)c(Cl)c1Cl
active: [1]; [8] 80% | [1]; at 50.0 µM 76.5% | [2]; [8] 83% | [2]; at 50.0 µM 78.7% | [3]; [7] 75% | [3]; [8] 87% | [3]; at 50.0 µM 90% | [5]; [8] 75% | [5]; at 50.0 µM 78.2% | [6]; [8] 89% | [6]; at 50.0 µM 70.8%
inactive: [1]; [7] 55% | [2]; [7] 44% | [4]; [7] 31% | [4]; [8] 64% | [4]; at 50.0 µM 30.9% | [5]; [7] 55% | [6]; [7] 32%
